From PubChem BioAssay
Values without a mark were called inactive. Active and inactive are the calls of the source.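 The calls were made as follows, unless noted: active = mean inhibition above 46.68%, the untreated control wells mean plus 3 SD; inactive = the rest.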

How the values were obtained:
[1] = target: Nuclear receptor coactivator 3 (Homo sapiens) (UniProt Q9Y6Q9); test: NCOA3 GAL4-fusion reporter inhibition – cell-based, luminescence, quadruplicate, confirmation (AID 588792;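 active = mean inhibition over 43.08%, the solvent-only control mean plus 3 SD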;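 also: 0% = DMSO treated cells and 100% = gossypol at 36 µM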); conditions: HEK293 GAL4-SRC3 luciferase reporter, at 3.6 µM, active compounds read high
[2] = tested on: transactivating tegument protein VP16 (Human herpesvirus 1), Gal4-VP16 luciferase reporter; test: repression of VP16-driven luciferase reporter – cell-based, luminescence, high throughput, counter-screen for SRC3 inhibitor project (AID 588794; in the data active = inhibition above about 30%); conditions: mammalian cells, at 3.6 µM, active compounds read high
[3] = target: Nuclear receptor coactivator 1 (Homo sapiens) (UniProt Q15788); test: NCOA1 GAL4-fusion reporter inhibition – cell-based, luminescence, quadruplicate, confirmation (AID 588820); conditions: HEK293 GAL4-SRC1 luciferase reporter, at 3.6 µM, active compounds read high;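 also: 0% = DMSO wells and 100% = gossypol 36 µM treated wells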
[4] = repression of VP16-driven luciferase reporter – cell-based, luminescence, high throughput, counter-screen for SRC1 inhibitor project (AID 588824; in the data active = inhibition above about 25%); conditions: cell-based VP16 transactivation luciferase luminescence; at 3.6 µM; active compounds read high

Nuclear receptor coactivator 3 (Homo sapiens), sequence (Q9Y6Q9 whole entry, looked up, the tested form may be a part): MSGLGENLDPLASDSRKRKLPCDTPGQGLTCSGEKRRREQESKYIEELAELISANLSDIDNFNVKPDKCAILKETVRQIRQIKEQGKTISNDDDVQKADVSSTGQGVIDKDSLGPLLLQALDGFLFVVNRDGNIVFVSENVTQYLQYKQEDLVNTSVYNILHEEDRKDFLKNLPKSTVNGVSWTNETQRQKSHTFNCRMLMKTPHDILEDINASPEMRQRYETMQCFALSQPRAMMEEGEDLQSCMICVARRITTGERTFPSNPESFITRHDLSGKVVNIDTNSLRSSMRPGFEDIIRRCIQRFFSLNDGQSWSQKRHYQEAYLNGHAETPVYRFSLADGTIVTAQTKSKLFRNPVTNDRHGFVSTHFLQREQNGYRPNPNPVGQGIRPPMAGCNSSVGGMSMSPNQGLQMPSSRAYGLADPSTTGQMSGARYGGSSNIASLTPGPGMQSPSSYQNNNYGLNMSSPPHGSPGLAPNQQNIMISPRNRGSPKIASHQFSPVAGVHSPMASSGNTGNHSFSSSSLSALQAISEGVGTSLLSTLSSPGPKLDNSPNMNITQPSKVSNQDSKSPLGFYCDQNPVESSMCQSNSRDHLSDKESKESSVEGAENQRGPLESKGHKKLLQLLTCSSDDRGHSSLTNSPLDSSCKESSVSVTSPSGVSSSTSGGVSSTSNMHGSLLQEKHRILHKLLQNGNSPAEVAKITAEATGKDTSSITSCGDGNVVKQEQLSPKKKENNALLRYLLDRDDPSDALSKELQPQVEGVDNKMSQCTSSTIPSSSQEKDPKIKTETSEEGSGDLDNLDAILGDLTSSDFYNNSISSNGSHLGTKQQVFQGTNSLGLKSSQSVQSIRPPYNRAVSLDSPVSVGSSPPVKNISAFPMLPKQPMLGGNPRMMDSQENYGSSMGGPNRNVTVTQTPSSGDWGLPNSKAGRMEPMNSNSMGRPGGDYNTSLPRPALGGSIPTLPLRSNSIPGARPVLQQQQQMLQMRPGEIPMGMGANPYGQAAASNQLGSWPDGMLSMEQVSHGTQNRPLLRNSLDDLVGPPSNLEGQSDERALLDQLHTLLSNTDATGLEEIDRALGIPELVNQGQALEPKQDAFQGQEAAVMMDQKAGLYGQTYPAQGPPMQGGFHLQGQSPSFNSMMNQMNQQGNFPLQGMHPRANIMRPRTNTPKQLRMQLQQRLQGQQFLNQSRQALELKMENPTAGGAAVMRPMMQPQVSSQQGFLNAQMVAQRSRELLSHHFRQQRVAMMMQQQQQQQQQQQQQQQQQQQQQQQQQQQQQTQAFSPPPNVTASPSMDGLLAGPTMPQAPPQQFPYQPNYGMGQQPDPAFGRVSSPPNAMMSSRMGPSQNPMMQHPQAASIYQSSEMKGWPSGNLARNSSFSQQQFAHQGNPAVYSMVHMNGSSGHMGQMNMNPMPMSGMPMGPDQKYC
Nuclear receptor coactivator 1 (Homo sapiens), sequence (Q15788 whole entry, looked up, the tested form may be a part): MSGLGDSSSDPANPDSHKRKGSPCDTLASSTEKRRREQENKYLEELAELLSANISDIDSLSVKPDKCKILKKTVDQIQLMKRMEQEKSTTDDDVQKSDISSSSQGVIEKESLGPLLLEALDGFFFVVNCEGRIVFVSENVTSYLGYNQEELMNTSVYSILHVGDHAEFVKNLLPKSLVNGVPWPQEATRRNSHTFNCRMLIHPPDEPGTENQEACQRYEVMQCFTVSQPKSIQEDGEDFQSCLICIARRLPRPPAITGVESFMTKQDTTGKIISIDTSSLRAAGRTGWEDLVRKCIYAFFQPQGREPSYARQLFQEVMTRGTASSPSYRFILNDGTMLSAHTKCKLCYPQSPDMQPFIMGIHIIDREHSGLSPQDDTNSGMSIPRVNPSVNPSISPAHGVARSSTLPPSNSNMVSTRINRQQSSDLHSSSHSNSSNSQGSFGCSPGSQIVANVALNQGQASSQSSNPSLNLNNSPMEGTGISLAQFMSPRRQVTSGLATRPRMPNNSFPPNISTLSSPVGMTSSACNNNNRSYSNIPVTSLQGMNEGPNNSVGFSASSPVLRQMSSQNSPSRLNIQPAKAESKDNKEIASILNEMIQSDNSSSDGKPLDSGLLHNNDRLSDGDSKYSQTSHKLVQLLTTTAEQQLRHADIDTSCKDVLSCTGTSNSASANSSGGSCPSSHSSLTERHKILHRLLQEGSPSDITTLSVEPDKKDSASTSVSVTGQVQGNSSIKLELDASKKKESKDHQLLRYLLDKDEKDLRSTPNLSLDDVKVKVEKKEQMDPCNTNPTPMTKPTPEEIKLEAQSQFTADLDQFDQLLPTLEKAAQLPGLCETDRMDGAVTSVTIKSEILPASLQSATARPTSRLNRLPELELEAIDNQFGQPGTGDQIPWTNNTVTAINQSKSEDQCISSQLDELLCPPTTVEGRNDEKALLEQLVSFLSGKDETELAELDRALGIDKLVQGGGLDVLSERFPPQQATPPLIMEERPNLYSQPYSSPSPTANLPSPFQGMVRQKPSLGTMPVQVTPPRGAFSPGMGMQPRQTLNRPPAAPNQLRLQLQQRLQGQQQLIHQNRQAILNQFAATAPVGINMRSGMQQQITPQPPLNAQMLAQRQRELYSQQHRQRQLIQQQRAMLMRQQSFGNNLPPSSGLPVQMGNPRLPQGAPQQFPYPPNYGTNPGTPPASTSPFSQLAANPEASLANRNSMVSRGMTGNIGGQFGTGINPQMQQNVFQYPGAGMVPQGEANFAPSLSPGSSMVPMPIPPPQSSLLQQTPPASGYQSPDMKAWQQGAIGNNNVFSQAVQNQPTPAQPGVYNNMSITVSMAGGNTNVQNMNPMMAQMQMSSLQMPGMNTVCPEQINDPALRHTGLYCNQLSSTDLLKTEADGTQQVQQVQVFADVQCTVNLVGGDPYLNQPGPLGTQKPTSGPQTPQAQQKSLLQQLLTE

Cc1ccc(C(=O)Nc2nc(-c3ccccn3)cs2)cc1S(=O)(=O)N1CCOCC1
inhibition [1]: 17% | inhibition [2]: 29% | inhibition [3]: 13.8% | inhibition [4]: 35.8% (active)

Cc1cccc(/C=N/Nc2ccc3ccccc3n2)c1
inhibition [1]: 16.1% | inhibition [2]: -21.2% | inhibition [3]: -80.5% | inhibition [4]: -55%

O=c1[nH]cc(F)c(=O)[nH]1
inhibition [1]: 14.7% | inhibition [2]: 31% (active) | inhibition [3]: 8.56% | inhibition [4]: 22.3%

Cc1ccc(-c2nnn(CC(=O)N(Cc3cccs3)C(C(=O)NC3CCCC3)c3ccncc3)n2)cc1 (stereo unspecified)
inhibition [1]: 58.2% (active) | inhibition [2]: 35.2% (active) | inhibition [3]: 48.4% (active) | inhibition [4]: 34.1% (active)

COc1ccc2[nH]c(=O)c(CN(CCN3CCCC3)C(=O)Nc3ccccc3Cl)cc2c1
inhibition [1]: 31.9% | inhibition [2]: 20.4% | inhibition [3]: 36% | inhibition [4]: 18.6%

O=C(NC(=S)Nc1ccc(N2CCN(C(=O)c3ccccc3)CC2)cc1)c1cccs1
inhibition [1]: 25.8% | inhibition [2]: 23.8% | inhibition [3]: 16% | inhibition [4]: 14.3%

O=C(Nc1ccc(N2CCN(C(=O)c3ccccc3F)CC2)cc1)c1cncc(Br)c1
inhibition [1]: 64.7% (active) | inhibition [2]: 37.8% (active) | inhibition [3]: 34.5% | inhibition [4]: 48% (active)

CCCCN(CCCC)c1ncnc2nc[nH]c12
inhibition [1]: 43.2% (active) | inhibition [2]: 30.1% (active) | inhibition [3]: 36.2% | inhibition [4]: 25.2%

Cc1sc(NC(=O)Cc2ccc3c(c2)OCO3)nc1-c1ccc2c(c1)CCN2C(=O)c1ccc(F)cc1
inhibition [1]: 13.6% | inhibition [2]: 30.3% (active) | inhibition [3]: 17.3% | inhibition [4]: 25.9% (active)
